Data: PubChem BioAssay (NCATS)
Inconclusive results are not listed. Where a call stands in place of a potency, no number is given. The source made the active and inactive calls. Calls follow the shape of the dose curve; as a rule, active = well fitted cell-killing curve with a large enough effect; inconclusive = small, poorly fitted or top-dose-only effect, or effect the other way; inactive = no such curve, though single readings can be large or run the other way.

Assay: Viability qHTS for spleen associated tyrosine kinase inhibitor (SYKi) naive MV4-11 cells (AID 1963823); also: nearly all actives have a fitted effect of over 40% in size
Settings: MV4-11 AML viability, CellTiter-Glo luminescence, 72 h; series mostly up to 45 µM
Method in brief: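 SYKi-naive MV4-11 AML cells, 500 per well, were exposed to library compounds for 72 hr at 37 C, 5% CO2. Viability was then read by CellTiter-Glo luminescence after 10 min at room temperature.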
Potency is read from the fitted curve at half-maximal effect.

Which Potency does the source give for `C[C@@H]1C(=O)O[C@H]2[C@@H](O)C34[C@H]5C[C@@H](C(C)(C)C)C36[C@@H](OC(=O)[C@@H]6O)O[C@@]4(C(=O)O5)[C@@]12O` (stereo partly specified) here?
Its Potency is “inactive”.

Which Potency does the source give for `CCOc1ccc(C(Nc2ccccn2)c2ccc3ccc(C)nc3c2O)cc1C` (stereo unspecified) here?
Its Potency is 23.1 µM (active).

Which Potency does the source give for `C[C@]12CCC[C@](C)(C(=O)O)C1[C@@H](O)[C@@H](O)C13CC(CCC12)C(CO)(O[C@@H]1O[C@H](CO)[C@@H](O)[C@H](O)[C@H]1O)C3` (stereo partly specified) here?
Its Potency is “inactive”.

For `C/C(=C\CCC(C)CCO)C(=O)O[C@@H]1[C@@H](O)[C@H](OC2OC=C(C(=O)O)C3CCC(C)(O)C23)O[C@H](CO)[C@H]1O` (stereo partly specified), which Potency is on record?
The Potency was “inactive”.

Which Potency does the source give for `CC/C=C/C(O)C(O)C1=C(C)C(=O)C2(O1)C(=O)NC(OC)(C(=O)c1ccccc1)C2O` (stereo unspecified) here?
Its Potency is “inactive”.

For `NC(=O)c1ccc(F)c2c1C[C@@H](N(C1CCC1)C1CCC1)CO2`, which Potency is on record?
The Potency was “inactive”.

For `COc1ccc(CC2NCCc3c2[nH]c2ccc(C)cc32)cc1OC` (stereo unspecified), which Potency is on record?
The Potency was 9.2 µM (active).

Which Potency does the source give for `CC#CCn1c(N2CCCC(N)C2)nc2c1c(=O)n(Cc1nc(C)c3ccccc3n1)c(=O)n2C` (stereo unspecified) here?
Its Potency is “inactive”.

For `Cc1cc(C)nc(SCC(=O)Nc2ncc(Cc3cccc4ccccc34)s2)n1`, which Potency is on record?
The Potency was 7.31 µM (active).

Which Potency does the source give for `CCC(C)/C=C(C)/C=C/C1=CC2=C(Cl)C(=O)C(C)(OC(C)=O)C(=O)C2=CN1C(CC(=O)O)C(=O)O` (stereo unspecified) here?
The Potency was “inactive”.

For `CC1CC=C2C1CC1(O)C(=O)CC2(C)C1(C)CO` (stereo unspecified), which Potency is on record?
Its Potency is “inactive”.

With `CC1=C2C3OC(=O)C(C)C3(O)CCC2(C)CCC1` (stereo unspecified) as the compound, how does the Potency read?
Its Potency is “inactive”.

Which Potency does the source give for `C[C@@H]1O[C@@H](O[C@H]2[C@H](O)[C@@H](O)[C@H](O[C@H]3[C@H](O[C@H]4CC[C@@]5(C)C(=CC[C@@H]6C5CC[C@]5(C)[C@@H]7[C@H](C[C@@H]65)O[C@]5(CC[C@@](C)(CO[C@@H]6O[C@H](CO)[C@@H](O)[C@H](O)[C@H]6O)O5)[C@H]7C)C4)O[C@H](CO)[C@@H](O)[C@@H]3O)O[C@@H]2CO)[C@H](O)[C@H](O)[C@H]1O` (stereo partly specified) here?
The Potency was 0.618 µM (active).

With `CC1=C(C)C(=O)OC(C(C)(O)C2CCC3C4CC=C5CC(OC6OC(COC7OC(CO)C(O)C(O)C7O)C(O)C(O)C6O)CC(O)C5(C)C4CCC32C)C1` (stereo unspecified) as the compound, how does the Potency read?
Its Potency is “inactive”.

With `COc1ccc(/C=C/C(=O)O[C@@H]2[C@@H](O[C@@H]3O[C@H](CO)[C@@H](O)[C@H](O)[C@H]3O)[C@@H](O)[C@H](O[C@H]3C4C=CO[C@@H](O[C@@H]5O[C@H](CO)[C@@H](O)[C@H](O)[C@H]5O)C4[C@@]4(CO)O[C@@H]34)O[C@H]2C)cc1` (stereo partly specified) as the compound, how does the viability (% of control) read?
Its viability (% of control) is 75.2% [at 9.25 µM] (inactive).

Which Potency does the source give for `C=C1CCC2C(C)(C(=O)O)CCCC2(C)C1CCC1=CCOC1=O` (stereo unspecified) here?
The Potency was “inactive”.

For `C=C1C[C@]23C[C@H]1CC[C@H]2[C@]1(C)CC[C@H](O)[C@@](C)(C(=O)O)[C@H]1[C@@H]3C(=O)O`, which Potency is on record?
The Potency was “inactive”.

For `CC1=C2C3OC(=O)C(C)C3(O)CCC2(C)CCC1=O` (stereo unspecified), which Potency is on record?
The Potency was “inactive”.

For `C=CC/C=C\C/C=C\CCCCCCCc1cccc(O)c1C(=O)O`, which Potency is on record?
Its Potency is “inactive”.

For `CC1C(=O)CC2C3CCC(C(=O)O)C12CC3(C)CO` (stereo unspecified), which Potency is on record?
Its Potency is “inactive”.

With `COC(=O)C[C@H]1[C@]2(C)C3=C(C)[C@H](c4ccoc4)C[C@H]3O[C@@H]2[C@H](O)C2[C@](C)(C(=O)OC)C=CC(=O)[C@@]21C` (stereo partly specified) as the compound, how does the Potency read?
The Potency was “inactive”.

Which Potency does the source give for `COc1ccc(C2(O)c3ccccc3NC(=O)C2O)cc1` (stereo unspecified) here?
Its Potency is “inactive”.

Which Potency does the source give for `COc1cc(CC(COC2OC(CO)C(O)C(O)C2O)c2cc(/C=C/CO)cc(OC)c2O)ccc1O` (stereo unspecified) here?
Its Potency is “inactive”.

For `CC[C@@H]1C(=O)O[C@]23C=C[C@@H]4C(C(=O)OC)=CO[C@H](O[C@@H]12)[C@@H]43`, which Potency is on record?
Its Potency is 3.66 µM (active).

Which Potency does the source give for `COc1ccc(C(=O)OC2C3C=COC(OC4OC(CO)C(O)C(O)C4O)C3C3(CO)OC23)cc1OC` (stereo unspecified) here?
The Potency was “inactive”.

With `O=C(O)CC1CC(c2ccccc2)=NO1` (stereo unspecified) as the compound, how does the Potency read?
Its Potency is “inactive”.

For `OC[C@H]1O[C@@H](OCCc2ccc(O)cc2)[C@H](O[C@@H]2OC[C@](O)(CO)[C@H]2O)[C@@H](O)[C@@H]1O`, which Potency is on record?
Its Potency is “inactive”.

With `Cc1occc1C(=O)n1ccnc1` as the compound, how does the Potency read?
The Potency was “inactive”.

With `C[C@@H]1N[C@H]2N(C1=O)c1ccccc1[C@@]2(O)C[C@@H]1C(=O)N[C@@H](C)c2nc3ccccc3c(=O)n21` as the compound, how does the Potency read?
Its Potency is “inactive”.

Which Potency does the source give for `[N-]=[N+]=N[C@]1(CO)O[C@@H](n2ccc(N)nc2=O)[C@@H](O)[C@@H]1O` here?
The Potency was “inactive”.

With `COc1cc2c(cc1O)[C@H](c1ccc(O[C@@H]3O[C@H](CO)[C@@H](O)[C@H](O)[C@H]3O)c(OC)c1)[C@@H](CO)[C@](O)(CO)C2` as the compound, how does the Potency read?
Its Potency is “inactive”.
